Read-out in assay [1]: Interferon-gamma inducible Protein 10 (IP10), CXCL10 (gene 3627)
In words: BSK_hDFCGF_IP10: BioMAP Diversity Plus: hDFCGF Assay for Interferon-gamma inducible Protein 10 (IP10) Biomarker Activity (AID 2283053). Particulars: primary human foreskin fibroblasts; actives raise or lower the signal. In a few lines:
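Primary foreskin fibroblasts, human; 24 h compound exposure; IP-10 by ELISA; bidirectional fit vs DMSO.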

Read-out in assay [2]: Urokinase-type plasminogen activator receptor (uPAR), PLAUR (gene 5329)
Nature of the assay: BSK_CASM3C_uPAR: BioMAP Diversity Plus: CASM3C Assay for Urokinase-type plasminogen activator receptor (uPAR) Biomarker Activity (AID 2283054).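 Note: cell-surface uPAR protein level quantified by ELISA.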 The following applies: primary human coronary artery smooth muscle cells; actives raise or lower the signal.

Read-out in assay [3]: Vascular cell adhesion molecule 1 (VCAM1), VCAM1 (gene 7412)
Nature of the assay: BSK_CASM3C_VCAM1: BioMAP Diversity Plus: CASM3C Assay for Vascular cell adhesion molecule 1 (VCAM1) Biomarker Activity (AID 2283055).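 Note: VCAM-1 protein level quantified by ELISA on the cells.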 Particulars: primary human coronary artery smooth muscle cells; actives raise or lower the signal.

Read-out in assay [4]: Epidermal growth factor receptor (EGFR), EGFR (gene 1956)
In words: BSK_hDFCGF_EGFR: BioMAP Diversity Plus: hDFCGF Assay for Epidermal growth factor receptor (EGFR) Biomarker Activity (AID 2283057). Particulars: primary human foreskin fibroblasts; actives raise or lower the signal. In a few lines:
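hDFCGF system, primary human foreskin fibroblasts; compound 24 h; EGFR measured by ELISA; DMSO = negative control/baseline; bidirectional fitting.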

Read-out in assay [5]: Interleukin-8 (IL8), CXCL8 (gene 3576)
Nature of the assay: BSK_hDFCGF_IL8: BioMAP Diversity Plus: hDFCGF Assay for Interleukin-8 (IL8) Biomarker Activity (AID 2283058). Particulars: primary human foreskin fibroblasts; actives raise or lower the signal. In a few lines: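 Primary human foreskin fibroblasts (hDFCGF system) dosed with chemical; IL-8 measured by ELISA 24 hours later. Bidirectional curve fitting relative to DMSO baseline; cytotoxicity tracked in parallel cultures by SRB total protein staining.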

Assay [6] can be described thus: BSK_hDFCGF_Proliferation: Cell Proliferation Assessment in the BioMAP Diversity Plus: hDFCGF Assay (AID 2283059).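 Note: curves fitted for both rise and fall of signal versus DMSO baseline.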 The following applies: primary human foreskin fibroblasts. In a few lines:
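Primary human foreskin fibroblasts, sub-confluent; […]; 10% TCA fix, 0.1% SRB stain, A560 total protein. Gain/loss fitted bidirectionally vs DMSO control.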

Read-out in assay [7]: Macrophage colony-stimulating factor (MCSF), CSF1 (gene 1435)
In words: BSK_hDFCGF_MCSF: BioMAP Diversity Plus: hDFCGF Assay for Macrophage colony-stimulating factor (MCSF) Biomarker Activity (AID 2283060). Particulars: primary human foreskin fibroblasts; actives raise or lower the signal. In a few lines:
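Human foreskin fibroblast primary cultures; M-CSF measured by ELISA 24 hours after chemical dosing. Bidirectional fitting relative to DMSO, with overt cytotoxicity tracked by parallel SRB total-protein staining (0.1% SRB, 10% TCA fixation, 560 nm).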

A short description of assay [8]: BSK_hDFCGF_SRB: Viability Assessment in the BioMAP Diversity Plus: hDFCGF Assay (AID 2283061).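 Note: cells exposed to compound for 24 h before the read.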 The following applies: primary human foreskin fibroblasts. The gist of the method: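 Human foreskin fibroblasts in 96-well plates were treated 24 h. Total protein was measured by 0.1% SRB staining after 10% TCA fixation, read at 560 nm. Data were fitted bidirectionally against DMSO.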

Read-out in assay [9]: TIMP metallopeptidase inhibitor 1 (TIMP1), TIMP1 (gene 7076)
In words: BSK_hDFCGF_TIMP1: BioMAP Diversity Plus: hDFCGF Assay for TIMP metallopeptidase inhibitor 1 (TIMP1) Biomarker Activity (AID 2283062). The following applies: primary human foreskin fibroblasts; actives raise or lower the signal. The gist of the method: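 Human foreskin fibroblast primary cultures dosed for 24 h; secreted/surface TIMP-1 quantified by ELISA. Bidirectional curve fitting against DMSO baseline; cytotoxicity tracked in parallel cultures by SRB total-protein staining.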

Read-out in assay [10]: Monokine induced gamma interferon (MIG), CXCL9 (gene 4283)
In words: BSK_hDFCGF_MIG: BioMAP Diversity Plus: hDFCGF Assay for Monokine induced gamma interferon (MIG) Biomarker Activity (AID 2283063). The following applies: primary human foreskin fibroblasts; actives raise or lower the signal. In a few lines: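 MIG/CXCL9 measured by ELISA 24 h after dosing primary human skin fibroblasts. Activity fitted in both directions against DMSO controls. Cytotoxicity was checked in parallel cultures by SRB staining read at 560 nm.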

Read-out in assay [11]: Matrix Metallopeptidase 1 (MMP1), MMP1 (gene 4312)
In words: BSK_hDFCGF_MMP1: BioMAP Diversity Plus: hDFCGF Assay for Matrix Metallopeptidase 1 (MMP1) Biomarker Activity (AID 2283064). The following applies: primary human foreskin fibroblasts; actives raise or lower the signal. In a few lines: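 Primary human foreskin fibroblasts in the hDFCGF system were dosed with test chemical, and MMP1 was measured by ELISA 24 h later. Values come from bidirectional curve fitting against the DMSO baseline.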

Read-out in assay [12]: Vascular cell adhesion molecule 1 (VCAM1), VCAM1 (gene 7412)
In words: BSK_hDFCGF_VCAM1: BioMAP Diversity Plus: hDFCGF Assay for Vascular cell adhesion molecule 1 (VCAM1) Biomarker Activity (AID 2283065).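 For AC50: VCAM-1 protein level quantified by ELISA after 24 h chemical exposure.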 The following applies: primary human foreskin fibroblasts; actives raise or lower the signal. The gist of the method:
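Human foreskin fibroblast primary cells dosed with chemical, VCAM-1 measured by ELISA at 24 h. Bidirectional curve fitting relative to DMSO as negative control/baseline.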

Read-out in assay [13]: Plasminogen activator inhibitor-1 (PAI1), SERPINE1 (gene 5054)
In words: BSK_hDFCGF_PAI1: BioMAP Diversity Plus: hDFCGF Assay for Plasminogen activator inhibitor-1 (PAI1) Biomarker Activity (AID 2283066). Particulars: primary human foreskin fibroblasts; actives raise or lower the signal. The gist of the method: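 Primary dermal fibroblasts (human foreskin), hDFCGF system; compound 24 h; PAI-1 by ELISA; bidirectional fit vs DMSO control.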

Read-out in assay [14]: Intercellular Adhesion Molecule 1 (ICAM1), ICAM1 (gene 3383)
Nature of the assay: BSK_KF3CT_ICAM1: BioMAP Diversity Plus: KF3CT Assay for Intercellular Adhesion Molecule 1 (ICAM1) Biomarker Activity (AID 2283067). The following applies: primary human keratinocytes with fibroblasts; actives raise or lower the signal. In a few lines:
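Human keratinocyte–foreskin fibroblast co-culture was treated for 24 h. Cell-surface ICAM-1 was quantified by ELISA, fitted bidirectionally relative to DMSO. Cytotoxicity was checked in parallel cultures by SRB total-protein staining.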

A short description of assay [15]: BSK_KF3CT_SRB: Viability Assessment in the BioMAP Diversity Plus: KF3CT Assay (AID 2283069).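 Note: total protein by sulforhodamine B staining as a cytotoxicity measure; read 24 h after compound addition.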 The following applies: primary human keratinocytes with fibroblasts. The gist of the method: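 Human primary keratinocyte plus foreskin fibroblast co-culture exposed to chemicals for 24 h. Total protein measured by 0.1% sulforhodamine B staining after 10% TCA fixation, read at 560 nm; bidirectional fitting versus DMSO baseline.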

Read-out in assay [16]: Interleukin-1 alpha (IL1a), IL1A (gene 3552)
Nature of the assay: BSK_KF3CT_IL1a: BioMAP Diversity Plus: KF3CT Assay for Interleukin-1 alpha (IL1a) Biomarker Activity (AID 2283070). Particulars: primary human keratinocytes with fibroblasts; actives raise or lower the signal. The gist of the method:
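Human keratinocyte plus foreskin fibroblast primary co-culture, sampled 24 h after chemical dosing. IL-1a measured by ELISA; responses fitted bidirectionally against DMSO baseline (negative control), so gain or loss of signal both count.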

Read-out in assay [17]: TIMP metallopeptidase inhibitor 2 (TIMP2), TIMP2 (gene 7077)
In words: BSK_KF3CT_TIMP2: BioMAP Diversity Plus: KF3CT Assay for TIMP metallopeptidase inhibitor 2 (TIMP2) Biomarker Activity (AID 2283071). Particulars: primary human keratinocytes with fibroblasts; actives raise or lower the signal. The gist of the method: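 Cells: human keratinocytes co-cultured with foreskin fibroblasts. Treat with chemical, 24 h. Measure TIMP-2 by ELISA; fit curves bidirectionally vs DMSO baseline.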

Read-out in assay [18]: Transforming growth factor beta 1 (TGFb1), TGFB1 (gene 7040)
Nature of the assay: BSK_KF3CT_TGFb1: BioMAP Diversity Plus: KF3CT Assay for Transforming growth factor beta 1 (TGFb1) Biomarker Activity (AID 2283072). The following applies: primary human keratinocytes with fibroblasts; actives raise or lower the signal. The gist of the method: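 Primary human skin cells (keratinocytes, foreskin fibroblasts) were co-cultured, exposed to test chemical and sampled at 24 h. TGF-b1 levels were measured by ELISA and fitted bidirectionally relative to DMSO.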

Read-out in assay [19]: Interferon-gamma inducible Protein 10 (IP10), CXCL10 (gene 3627)
Nature of the assay: BSK_KF3CT_IP10: BioMAP Diversity Plus: KF3CT Assay for Interferon-gamma inducible Protein 10 (IP10) Biomarker Activity (AID 2283068). The following applies: primary human keratinocytes with fibroblasts; actives raise or lower the signal. The gist of the method:
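In a primary skin co-culture of keratinocytes and fibroblasts, IP-10 is quantified by ELISA at 24 h after dosing. SRB staining of parallel wells monitors overt toxicity. Curves are fitted both directions against DMSO.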

The values below come from PubChem BioAssay (EPA / NIEHS).

By AC50 is commonly meant the concentration at which the activity in the assay is half-maximal.

Each structure is given as a SMILES string. The source made the active and inactive calls. Rule for the calls: active = hit-call score of the fitted dose curve at least 0.9, where 1 is the maximum; inactive = score below 0.9.

As to `c1ccc2cc3c(ccc4ccccc43)cc2c1`, the outcome in [1], in assay [2], in assay [3], in assay [4], in [5] and in [6] was inactive. The outcome in [7], in [8], in assay [9], in [10], in assay [11] and in assay [12] was inactive. Further, the result in [13], in assay [14], in assay [15], in assay [16], in [17] and in assay [18] was inactive.

On to `OC1CCCCC1`, for which the outcome in assay [1], in assay [2], in assay [3], in [4], in assay [5] and in assay [6] was inactive. Also, the result in [7], in assay [8], in assay [10], in [11], in assay [12] and in assay [13] was inactive. Besides, the result in assay [14], in [15], in [16], in [17] and in [18] was inactive.

For `Oc1cc2ccccc2c2ccccc12`, the AC50 in assay [1] was 2 µM (active); in [2] it was 11.2 µM (active); in [3], 8.3 µM (active); in assay [5] it was 3.94 µM (active); in assay [6], 1.56 µM (active); in [7], 2.72 µM (active). Also, the AC50 in assay [8] is 3.24 µM (active); in assay [9] it was 3.41 µM (active); in [10], 2.78 µM (active); in assay [11], 2.93 µM (active); in assay [12], 2.07 µM (active); in [13], 2.4 µM (active). The AC50 in assay [14] was 6.96 µM (active); in assay [16] it was 6 µM (active); in assay [17], 7.99 µM (active); in [18] it was 6.02 µM (active). In addition, the outcome in assay [4] and in [15] was inactive.

As to `CCCOc1sc(C(=O)N2CCC(c3cc(CN)ccc3F)CC2)c(C)c1Br`, the AC50 in assay [1] is 10.4 µM (active); in assay [2] it was 8.94 µM (active); in assay [3] it was 18.6 µM (active); in assay [4], 5.12 µM (active); in assay [5] it was 7.73 µM (active); in assay [6] it was 3.1 µM (active). The concentration at half-maximal activity (AC50) in [7] was 6.92 µM (active); in assay [8], 6.53 µM (active); in [10], 9.21 µM (active); in assay [11], 10.3 µM (active); in assay [12], 9.91 µM (active); in assay [13] it was 6.22 µM (active). Moreover, the concentration at half-maximal activity (AC50) is 10.6 µM (active) in assay [14]; 5.28 µM (active) in [15]; 10.6 µM (active) in [16]; 9.6 µM (active) in [17]; 8.97 µM (active) in assay [18].

Regarding `CCN(CC)CCNc1ccc(CNC=O)c2sc3ccc(OC)cc3c(=O)c12`, the half-maximal activity concentration (AC50) in assay [1] is 15.5 µM (active); in [2] it was 11.1 µM (active); in assay [3], 12 µM (active); in [5], 33.7 µM (active); in assay [6] it was 6.31 µM (active); in [7], 12.9 µM (active). The AC50 was 14.6 µM (active) in assay [8]; 34.2 µM (active) in assay [10]; 10.7 µM (active) in [11]; 32.4 µM (active) in assay [12]; 11 µM (active) in [13]; 31.6 µM (active) in [14]. For the same molecule, the AC50 in [19] is 30.8 µM (active); in assay [15], 26.4 µM (active); in [16] it was 22.3 µM (active); in assay [17], 25 µM (active); in [18], 26.7 µM (active). Also, in assay [4], the result was inactive.
